Assay results taken from PubChem BioAssay (NCI).
About 83,000 compounds went through this panel and 20% of them were active in at least one assay; those are over-represented in the sample as a whole.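 Each cell line was grown in a 96-well plate and treated with one concentration of compound for 48 hours. Values below 10 were considered active.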 Activity calls are given as the source filed them.

Key:
Test in all cases: NCI-60 one-dose screen, 48 h (100 = growth as untreated, 0 = no growth, -100 = all killed)
Conditions in all cases: 10 µM unless noted
NCI-H23 lung = tested on: NCI-H23 lung
NCI-H226 lung = tested on: NCI-H226 lung
NCI-H322M lung = tested on: NCI-H322M lung
HOP-62 NSCLC = tested on: HOP-62 NSCLC
HOP-92 NSCLC = tested on: HOP-92 NSCLC
NCI-H522 lung = tested on: NCI-H522 lung
A549/ATCC NSCLC = tested on: A549/ATCC NSCLC
786-0 renal = tested on: 786-0 renal
COLO 205 colon = tested on: COLO 205 colon
NCI-H460 lung = tested on: NCI-H460 lung

Measured: growth

Nc1nc(-c2cccc([N+](=O)[O-])c2)c(N=Nc2cccc(Cl)c2)s1
active: HOP-92 NSCLC -13.7%
inactive: NCI-H23 lung 45.5% | NCI-H226 lung 58.5% | NCI-H322M lung 75.1% | HOP-62 NSCLC 46.3% | NCI-H522 lung 26% | A549/ATCC NSCLC 48.7% | 786-0 renal 47.3% | COLO 205 colon 48.1%

CCOC(=O)c1c(NC(=O)c2ccc(F)cc2F)sc2c1CCC(=O)C2
inactive: NCI-H23 lung 103% | NCI-H226 lung 107% | NCI-H322M lung 102% | HOP-62 NSCLC 104% | HOP-92 NSCLC 107% | NCI-H522 lung 51.6% | A549/ATCC NSCLC 92.8% | 786-0 renal 100% | COLO 205 colon 109%

CCN(CC)CCN1C(=O)c2c(c3c4cc(Br)ccc4[nH]c3c3ccc4ccccc4c23)C1=O
active: NCI-H23 lung -81.8% | NCI-H322M lung -92.3% | HOP-62 NSCLC -66.9% | HOP-92 NSCLC -65.1% | NCI-H522 lung -41.9% | A549/ATCC NSCLC -80.1% | 786-0 renal -85.9% | COLO 205 colon -3.78%
inactive: NCI-H226 lung 60.8%

C=C(C)[C@@H]1CC[C@]2(C)[C@H](CC=C3[C@@H]4CC(C)(C)CC[C@]4(C(=O)NCC#CCN4CCN(C)CC4)CC[C@]32C)[C@@]1(C)CCC#N
inactive: NCI-H23 lung 79.4% | NCI-H226 lung 86.7% | NCI-H322M lung 85.8% | HOP-62 NSCLC 81.3% | HOP-92 NSCLC 13% | NCI-H522 lung 78.3% | A549/ATCC NSCLC 52.9% | 786-0 renal 52.3% | COLO 205 colon 86.6%

CC1OC(O[C@@H]2[C@H](O)C(CO)OC(O[C@H]3COC(O[C@H]4CC[C@]5(C)[C@H]6CC[C@]78OC[C@@]9(CCC(C)(C)C[C@H]97)[C@H](O)C[C@@]8(C)[C@]6(C)CC[C@H]5C4(C)C)[C@@H](OC4OC(CO)[C@@H](O)[C@@H](O)[C@@H]4O)[C@@H]3O)[C@H]2OC2OC[C@@H](O)[C@@H](O)[C@@H]2O)[C@@H](O)[C@@H](O)[C@H]1O (stereo partly drawn)
active: NCI-H23 lung -62.7% | NCI-H226 lung -40% | NCI-H322M lung -78.2% | HOP-62 NSCLC -81% | HOP-92 NSCLC -39.3% | NCI-H522 lung -72.4% | A549/ATCC NSCLC -67.7% | 786-0 renal -80.9% | COLO 205 colon -74.5%

O=C1Nc2ccc(Cl)cc2/C1=C/c1ccc(OCc2ccc(F)cc2)cc1
inactive: NCI-H23 lung 92.5% | NCI-H226 lung 96.4% | NCI-H322M lung 95.7% | HOP-62 NSCLC 107% | HOP-92 NSCLC 85.6% | NCI-H522 lung 90.4% | A549/ATCC NSCLC 91.1% | 786-0 renal 98.4% | COLO 205 colon 99.4%

COc1ccc(-c2oc3cc(O)cc(O)c3c(=O)c2OC)cc1O
active: NCI-H522 lung -21%
inactive: NCI-H23 lung 25.7% | NCI-H226 lung 73.6% | NCI-H322M lung 41.2% | HOP-62 NSCLC 29.1% | HOP-92 NSCLC 41.2% | A549/ATCC NSCLC 38% | 786-0 renal 38.8% | COLO 205 colon 91.4%

O=C(Nc1cccc(-c2nc(-c3ccc(NC(=O)c4cccnc4)cc3Cl)no2)c1)Nc1ccc(NC(=O)C2CC2)c(C(F)(F)F)c1
active: NCI-H23 lung -68.6% | NCI-H226 lung -55.9% | NCI-H322M lung -30.7% | NCI-H460 lung -77.7% | HOP-92 NSCLC -68.1% | NCI-H522 lung -43.6% | A549/ATCC NSCLC 7.02% | 786-0 renal -47.5%

CC1CCN(S(=O)(=O)c2ncsc2-c2ccccc2)CC1
inactive: NCI-H23 lung 92.9% | NCI-H226 lung 99.9% | NCI-H322M lung 98.6% | NCI-H460 lung 91.5% | HOP-92 NSCLC 116% | NCI-H522 lung 98.5% | A549/ATCC NSCLC 93.1% | 786-0 renal 30.8% | COLO 205 colon 112%

COc1cc2oc(-c3cccc(NC(=O)c4cc(NC(=O)[C@H](C)N)ccc4Cl)c3)cc(=O)c2c(OC)c1OC
inactive: NCI-H23 lung 91.5% | NCI-H226 lung 86% | NCI-H322M lung 104% | NCI-H460 lung 99.8% | HOP-92 NSCLC 17.2% | NCI-H522 lung 94.9% | A549/ATCC NSCLC 96.3% | 786-0 renal 91.7% | COLO 205 colon 101%

COc1cc(/C=N/n2cnc3oc(-c4ccccc4)cc3c2=N)cc(CN2CCOCC2)c1O
inactive: NCI-H23 lung 73% | NCI-H226 lung 62.4% | NCI-H322M lung 97.5% | HOP-92 NSCLC 63.3% | NCI-H522 lung 61.1% | A549/ATCC NSCLC 80.1% | 786-0 renal 45.6% | COLO 205 colon 82.4%

O=C(CCCCCCN1CC(=O)N2[C@@H](c3cccc(Br)c3)c3[nH]c4ccccc4c3C[C@H]2C1=O)NO
inactive: NCI-H23 lung 43.1% | NCI-H226 lung 91.7% | NCI-H322M lung 42.2% | NCI-H460 lung 26.4% | A549/ATCC NSCLC 59.4% | 786-0 renal 46.6%
active: HOP-92 NSCLC 2% | NCI-H522 lung 8.55% | COLO 205 colon 7.27%

COc1cc(/C=C2\SC(=O)NC2=O)ccc1OCC(=O)Nc1ccc(C(=O)/C=C/c2cc3ccccc3nc2Cl)cc1
inactive: NCI-H23 lung 68.6% | NCI-H226 lung 96.2% | NCI-H322M lung 99.2% | NCI-H460 lung 96.3% | HOP-92 NSCLC 82.5% | NCI-H522 lung 72.5% | A549/ATCC NSCLC 102% | 786-0 renal 101% | COLO 205 colon 116%

C#CCOc1ccc(C(Nc2ccc(Cl)cc2)c2nnnn2C2CCCCC2)cc1 (stereo not drawn)
inactive: NCI-H23 lung 91.7% | NCI-H226 lung 88.4% | NCI-H322M lung 93.6% | NCI-H460 lung 83.1% | HOP-92 NSCLC 81.8% | NCI-H522 lung 81% | A549/ATCC NSCLC 78.8% | 786-0 renal 92.5%

CS(=O)c1nccc(-c2c(-c3ccc(F)c(OCCc4ccccc4)c3)nc3sccn23)n1 (stereo not drawn)
active: NCI-H522 lung -79.1%
inactive: NCI-H23 lung 86.1% | NCI-H226 lung 102% | NCI-H322M lung 76.7% | NCI-H460 lung 57.3% | HOP-92 NSCLC 77% | A549/ATCC NSCLC 109% | 786-0 renal 104% | COLO 205 colon 80.7%

COc1ccc2c(C3=C(c4cn(C)c5ccccc45)C(=O)NC3=O)coc2c1
inactive: NCI-H23 lung 34.8% | NCI-H226 lung 20.3% | NCI-H322M lung 58.4% | HOP-92 NSCLC 25.3% | A549/ATCC NSCLC 38.7% | 786-0 renal 44.9%
active: NCI-H460 lung 9.16% | NCI-H522 lung -29.5% | COLO 205 colon 1.81%

C=C1C(=O)O[C@@H]2C[C@@H](C)[C@H](OC)CC(=O)[C@](C)(OC(C)=O)C[C@H](OC(=O)/C(C)=C\C)[C@@H]12
inactive: NCI-H23 lung 70% | NCI-H226 lung 96.4% | NCI-H322M lung 95.1% | NCI-H460 lung 101% | HOP-92 NSCLC 85.1% | A549/ATCC NSCLC 100% | 786-0 renal 93%
active: NCI-H522 lung -67.8% | COLO 205 colon -7.69%

CN1CCN(c2ccc(C(=O)/C=C/c3ccc(Cl)c(C(F)(F)F)c3)cc2)CC1
inactive: NCI-H23 lung 81.5% | NCI-H226 lung 86% | NCI-H322M lung 78.8% | NCI-H460 lung 88% | HOP-92 NSCLC 41.8% | NCI-H522 lung 76.4% | A549/ATCC NSCLC 72.8% | 786-0 renal 79.9% | COLO 205 colon 60.6%

Cc1ccc(/C=C/CC(=O)Nc2ccc(C(=O)Nc3ccc(F)cc3N)nc2)cn1
active: HOP-92 NSCLC -3.93% | NCI-H522 lung 2.35%
inactive: NCI-H23 lung 45.7% | NCI-H226 lung 50.3% | NCI-H322M lung 52.7% | NCI-H460 lung 45.6% | A549/ATCC NSCLC 43.8% | 786-0 renal 51.4% | COLO 205 colon 25%

CS(=O)c1nccc(-c2c(-c3ccc(F)c(OCc4ccc(F)cc4)c3)nc3sccn23)n1 (stereo not drawn)
inactive: NCI-H23 lung 61.6% | NCI-H226 lung 95.3% | NCI-H322M lung 62.7% | HOP-62 NSCLC 100% | HOP-92 NSCLC 16.9% | A549/ATCC NSCLC 102% | 786-0 renal 100% | COLO 205 colon 100%

O=c1cc(-c2ccccc2)nc2sc(-c3c[nH]c4ccc(F)cc34)nn12
inactive: NCI-H23 lung 73.2% | NCI-H226 lung 41% | NCI-H322M lung 61.2% | NCI-H460 lung 17.2% | NCI-H522 lung 62.6% | A549/ATCC NSCLC 58.7% | 786-0 renal 15.8% | COLO 205 colon 74.7%
active: HOP-92 NSCLC -1.32%

NCCN1CCN(c2nc(-c3ccccc3)nc3nc(-c4ccccc4)oc23)CC1
active: NCI-H23 lung -42.7% | NCI-H226 lung -57.6% | NCI-H322M lung -41.4% | NCI-H460 lung -67.7% | NCI-H522 lung -13.1% | A549/ATCC NSCLC -63.7% | 786-0 renal -83.3% | COLO 205 colon -44.7%
inactive: HOP-92 NSCLC 58.9%

CC1=C2C(=C[C@@](C)(COS(N)(=O)=O)[C@@H]2O)C(=O)[C@](C)(O)C12CC2
inactive: NCI-H23 lung 23.6% | NCI-H226 lung 85.8% | NCI-H322M lung 74.4% | HOP-92 NSCLC 43.8% | NCI-H522 lung 70.5% | A549/ATCC NSCLC 21.2% | 786-0 renal 79.4% | COLO 205 colon 47.7%
active: NCI-H460 lung 7.04%

O=c1c2ccccc2nc(COc2ccccc2)n1/N=C/C=C/c1ccccc1
inactive: NCI-H23 lung 95.9% | NCI-H226 lung 98.1% | NCI-H322M lung 93% | NCI-H460 lung 99.1% | HOP-92 NSCLC 102% | NCI-H522 lung 81.4% | A549/ATCC NSCLC 100% | 786-0 renal 100% | COLO 205 colon 113%

C#C[C@]1(O)CC[C@H]2[C@@H]3CC=C4c5sc(C6CCOCC6)nc5CC[C@]4(C)[C@H]3CC[C@@]21C
inactive: NCI-H23 lung 74.4% | NCI-H226 lung 82.5% | NCI-H322M lung 84.1% | NCI-H460 lung 79.8% | HOP-92 NSCLC 103% | NCI-H522 lung 80.8% | A549/ATCC NSCLC 73.2% | 786-0 renal 62.7% | COLO 205 colon 103%

NC(=S)N/N=C(/C=C/c1cn(-c2ccccc2)nc1-c1ccc(Cl)cc1)c1cc2ccccc2oc1=O
inactive: NCI-H23 lung 46.5% | NCI-H226 lung 62.2% | NCI-H322M lung 60% | NCI-H460 lung 18.3% | HOP-92 NSCLC 70.2% | NCI-H522 lung 46.9% | A549/ATCC NSCLC 41.4% | 786-0 renal 58.1% | COLO 205 colon 38.1%

CCOC(=O)C1=C(C)Nc2nc3ccccc3n2C1c1ccccc1 (stereo not drawn)
inactive: NCI-H23 lung 97% | NCI-H226 lung 104% | NCI-H322M lung 104% | NCI-H460 lung 74.7% | HOP-92 NSCLC 95.7% | NCI-H522 lung 93.3% | A549/ATCC NSCLC 92.7% | 786-0 renal 95.4% | COLO 205 colon 104%

O=C(NCCNc1cc(-c2cn(-c3ccccc3)nc2-c2cccc(O)c2)ccn1)Nc1ccc(Cl)c(C(F)(F)F)c1
inactive: NCI-H23 lung 41.3% | NCI-H226 lung 81.5% | NCI-H322M lung 68.4% | NCI-H460 lung 58.5% | HOP-92 NSCLC 44% | NCI-H522 lung 72.5% | A549/ATCC NSCLC 61.8% | 786-0 renal 64.6% | COLO 205 colon 92.9%
